The values that follow come from PubChem BioAssay (Tox21).

Records with an inconclusive call do not appear. Entries that show only a call come without a potency. Calls of active or inactive are those of the source. The call rests on the fitted dose curve; in most records, active means well fitted inhibition curve with a large enough effect in the repeat runs; inconclusive means weak or mixed curves; inactive means no such curve, though single readings can be large or run the other way. Non-standard residues stand in square brackets, D forms with d. Residues, ends and D or L forms follow the SMILES beside them. *: point of attachment. Sta = CC(C)C[C@H](N)[C@@H](O)CC(=O)O; Isovaleryl = CC(C)CC(=O)*
Potency means the concentration at half of the fitted maximal effect.

The nature of this experiment: qHTS assay to identify small molecule antagonists of the thyroid receptor (TR) signaling pathway (AID 743065). Further: nearly all actives have a fitted effect of over 55% in size. Conditions: GH3.TRE-Luc, T3-stimulated luciferase inhibition, 23.5 h; series mostly up to 70.3 µM. An outline of the steps:
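Antagonism measured as loss of luciferase signal in GH3 cells stably carrying a TRE-luciferase reporter, co-treated with compound and T3 (1 nM final) for 23.5 h at 37 C. Viability was read in the same well by CellTiter-Fluor.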
Turning to `CCN1CCN(C(=O)N[C@@H](C(=O)N[C@@H]2C(=O)N3[C@@H]2SC(C)(C)[C@H]3C(=O)O)c2ccccc2)C(=O)C1=O`, the Potency result is “inactive”. To `COC(=O)c1ccccc1Cl` belongs “inactive”; to `CC(C)C(C)C`, “inactive”. On to `O=C(O)CCC(=O)Nc1ccc(S(=O)(=O)Nc2nccs2)cc1`, for which the Potency entry is “inactive”. Consider `CCCC(C)C(O)CC` (centres undefined), for which the Potency result is “inactive”. Take `C=C(C)C(=O)OCCCC`: the Potency result is “inactive”.

For the molecule `CC(C)CC(=O)N[C@H](C(=O)N[C@H](C(=O)N[C@@H](CC(C)C)[C@@H](O)CC(=O)N[C@@H](C)C(=O)N[C@@H](CC(C)C)[C@@H](O)CC(=O)O)C(C)C)C(C)C` (Isovaleryl-VV[Sta]A[Sta]-OH), the Potency result is “inactive”. Take `CCOc1ccccc1OCCN[C@H](C)Cc1ccc(OC)c(S(N)(=O)=O)c1`: the Potency result was “inactive”.

Turning to `CC(C)OCCO`, the Potency entry is “inactive”. Take `CC(=O)c1c(C)cc(C(C)(C)C)cc1C`: the Potency result was “inactive”. Take `CCCCCCCCS(=O)(=O)O`: the Potency result is “inactive”. For the molecule `O=C[C@@H](O)[C@H](O)[C@H](O)CO`, the Potency entry is “inactive”. Take `O=C1Nc2ccccc2C1=O`: the Potency entry was “inactive”. For the molecule `CC1(C)CC(N)CC(C)(C)N1`, the Potency result was “inactive”.

`CCCCCCCCOCCC#N`: the Potency result is “inactive”.

Regarding `CC(C)OC(=O)C(C(=O)OC(C)C)=C1SC=CS1`, the Potency entry was “inactive”. Consider `CC(C)(C)OC=O`, for which the Potency result is “inactive”. Take `C=CCN1CCc2nc(N)sc2CC1`: the Potency entry is “inactive”. In the case of `O=Cc1ccccc1S(=O)(=O)O`, the Potency entry was “inactive”.

`Cc1ccc2ccccc2n1`: the Potency result is “inactive”.

Turning to `CCCCCC(CC)OC(=O)CCCOc1ccc(Cl)cc1Cl` (centres undefined), the Potency entry was “inactive”. With `CCc1ncc(C)[nH]1`, the Potency result was “inactive”. On to `COc1cc(C(=O)NC2CCCNC2)cc(OC)c1OC` (centres undefined), for which the Potency entry is “inactive”. For `COc1ccc(Cl)cc1C`, the Potency result is “inactive”.

`NC(=O)CC[C@@H](N)C(=O)O`: the Potency entry is “inactive”. With `NC[C@H]1O[C@H](O[C@H]2[C@H](O)[C@@H](O[C@H]3O[C@H](CO)[C@@H](O)[C@H](N)[C@H]3O)[C@H](N)C[C@@H]2N)[C@H](N)[C@@H](O)[C@@H]1O`, the Potency entry is “inactive”. Turning to `COC(C)(C)CC(C)=O`, the Potency entry is “inactive”.

Consider `CC[N+](C)(CC)CC`, for which the Potency entry was “inactive”. Take `CCOCCOCCOC(C)=O`: the Potency entry was “inactive”. As for `CCCCCCCCCCCCCCCC/C=C/C1CC(=O)OC1=O` (centres undefined), the Potency is 29.7 µM (active).

As for `COc1cc(NS(=O)(=O)c2ccc(N)cc2)ncn1`, the Potency entry is “inactive”. Take `O=S(=O)(O)c1cc(I)c(O)c2ncccc12`: the Potency result is “inactive”.

Turning to `CCCCCCCCC1CO1` (centres undefined), the Potency result is “inactive”. Regarding `COc1ccc2cc(CCC(C)=O)ccc2c1`, the Potency result is “inactive”.
